Only some compounds are listed: those with a hit (about 1.5% of all), similar ones and a draw of the others.
PrP UTR inh = suppresses PrP 5' UTR mRNA reporter expression. cell-based PrP 5' UTR mRNA reporter, plate reader. inhibition, % (test concentration not listed). 340,000 compounds, 0.35% hits; in the data active = inhibition above about 52%
PrPC TRFRET = cell surface PrPC inhibition, primary TR-FRET screen; P04156; TR-FRET read-out; inhibition, % at 13.8 µM; 370,000 compounds, 0.43% hits; AID 720596; in the data active = inhibition above about 24%
VHR inh abs = blocks human VHR1 dual specificity phosphatase | recombinant VHR phosphatase, pNPP absorbance | inhibition, % at 13.3 µM | 290,000 compounds, 0.52% hits | AID 1654; in the data active = inhibition above about 50%
Target sequence (P51452 whole entry, looked up): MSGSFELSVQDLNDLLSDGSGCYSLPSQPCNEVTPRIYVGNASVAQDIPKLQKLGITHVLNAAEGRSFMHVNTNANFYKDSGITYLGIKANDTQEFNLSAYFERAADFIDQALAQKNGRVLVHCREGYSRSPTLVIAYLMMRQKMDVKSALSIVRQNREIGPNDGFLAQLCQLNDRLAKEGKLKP
SARS 3CLpro inh = SARS-CoV 3CLpro protease inhibition; P0C6X7; recombinant SARS-CoV 3CLpro, quenched FRET peptide cleavage; inhibition, % at 6 µM; 290,000 compounds, 0.14% hits; AID 1706; in the data active = inhibition above about 12%
MazEF act = increases E. coli MazEF RNase cleavage of RNA; AID 504720; P0AE70; activation, % at 20 µM; 350,000 compounds, 0.32% hits; FAM/BHQ RNA-DNA oligo cleavage fluorescence, 5 h; in the data active = activation above about 50%
Target sequence (P0AE70 whole entry, looked up): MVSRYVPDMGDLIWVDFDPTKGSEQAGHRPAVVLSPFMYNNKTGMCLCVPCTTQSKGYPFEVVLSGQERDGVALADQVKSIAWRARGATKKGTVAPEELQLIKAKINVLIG
Mtb hypoxia rep = Mtb hypoxia fluorescent reporter inhibition; M. tuberculosis hypoxia-regulated fluorescent reporter, fluorescence; fluorescence inhibition, % (concentration not given with the values); 300,000 compounds, 0.1% hits; AID 1159583; in the data active = fluorescence inhibition mostly above about 23%, no sharp cut-off; inactive = mostly below about 17%
A number is an active result.

`O=C(NN=Cc1cc2ccccc2nc1Cl)/C(=C/c1cccs1)NC(=O)c1ccccc1` gave Mtb hypoxia rep inactive.
Screening O=c1c(Cc2ccc(Cl)cc2)c(O)ccn1Cc1ccncc1 returned PrP UTR inh inactive, PrPC TRFRET inactive, VHR inh abs inactive, SARS 3CLpro inh inactive, MazEF act inactive and Mtb hypoxia rep inactive.
`Cc1nn(-c2ccc(F)cc2)c(Cl)c1/C=N/NC(=O)c1cccs1` gave PrP UTR inh inactive, PrPC TRFRET inactive, VHR inh abs inactive, SARS 3CLpro inh inactive and MazEF act 68.
CCOc1ccc(NC(=S)NN=C(C)Cc2ccc(OC)cc2)cc1 was read as Mtb hypoxia rep inactive.
Screening CC1=NN(C(C#N)c2ccccc2O)C(C)(C)C1 (stereo unspecified) returned PrP UTR inh inactive, PrPC TRFRET inactive, VHR inh abs inactive, SARS 3CLpro inh inactive, MazEF act inactive and Mtb hypoxia rep inactive.
`CCCC(=O)NC1CCc2cc(OC)c(OC)c(OC)c2-c2ccc(OC)c(=O)cc21` (stereo unspecified) gave PrP UTR inh inactive, PrPC TRFRET inactive and MazEF act inactive.
`CC(C)=CC(=O)OC1C2C(CC(C)C3C(O)CC(=O)[C@@]13C)OC(=O)C2C` (stereo partly specified) gave Mtb hypoxia rep inactive.
For CC1=CC(=C2C(=O)c3ccccc3C2=O)C=C(C)O1 the results were PrP UTR inh inactive, PrPC TRFRET inactive, VHR inh abs inactive, SARS 3CLpro inh inactive, MazEF act inactive and Mtb hypoxia rep inactive.
Screening C=CCC(CC(=O)N(CCO)Cc1ccccc1)C(=O)NCCOC(=O)C(CC=C)Cc1ccc(F)cc1 (stereo unspecified) returned Mtb hypoxia rep inactive.
`COc1ccc(C(=O)C2CCCN(C3CSCCSC3)C2)c(C)c1` (stereo unspecified) gave PrP UTR inh inactive, PrPC TRFRET inactive, VHR inh abs inactive, SARS 3CLpro inh inactive, MazEF act inactive and Mtb hypoxia rep inactive.
Screening CCCOc1ccc(/C=c2\sc3nc(-c4ccco4)nn3c2=O)cc1OCC returned PrP UTR inh inactive, PrPC TRFRET inactive, VHR inh abs inactive, SARS 3CLpro inh inactive and MazEF act 218.
`CN(Cc1ccc(F)cc1)S(=O)(=O)c1nnc(NC(=O)c2ccccc2)s1` gave PrP UTR inh inactive, PrPC TRFRET inactive, VHR inh abs inactive, SARS 3CLpro inh inactive, MazEF act inactive and Mtb hypoxia rep inactive.
`CC(C)(C)c1ccc(C(=O)Nc2c3c(nn2C(C)(C)C)CS(=O)(=O)C3)cc1` gave PrP UTR inh inactive, PrPC TRFRET inactive, VHR inh abs inactive, SARS 3CLpro inh inactive, MazEF act inactive and Mtb hypoxia rep inactive.
`CCOC(=O)CSc1nc2cc(C)ccc2cc1C#N` gave PrP UTR inh inactive, PrPC TRFRET inactive, VHR inh abs inactive, SARS 3CLpro inh inactive, MazEF act 628 and Mtb hypoxia rep inactive.
For COc1ccc2nc(NC(=O)c3ccccc3C(=O)O)sc2c1 the results were PrP UTR inh inactive, PrPC TRFRET inactive, SARS 3CLpro inh inactive, MazEF act inactive and Mtb hypoxia rep inactive.
For Cc1oc(-c2ccccc2Cl)nc1CS(=O)CC(=O)NCCc1ccccc1 (stereo unspecified) the results were PrP UTR inh inactive, PrPC TRFRET inactive, VHR inh abs inactive, SARS 3CLpro inh inactive, MazEF act inactive and Mtb hypoxia rep inactive.
Screening Cc1[nH]c2ccccc2c1C(=O)/C=C/c1ccccc1Cl returned PrP UTR inh inactive, PrPC TRFRET inactive, VHR inh abs inactive, SARS 3CLpro inh inactive, MazEF act 51 and Mtb hypoxia rep inactive.
For COc1ccc(C(=O)Nc2ccc(NC(=O)CSc3nnc(-c4ccncc4)n3C)cc2)cc1 the results were PrP UTR inh inactive, PrPC TRFRET inactive, VHR inh abs inactive, SARS 3CLpro inh inactive, MazEF act inactive and Mtb hypoxia rep inactive.
COc1ccc(CN2CN=C(Nc3nc4ccccc4s3)NC2)cc1 was read as PrP UTR inh inactive, VHR inh abs inactive, SARS 3CLpro inh inactive, MazEF act 62.1 and Mtb hypoxia rep inactive.
CC1CN(c2ccc([N+](=O)[O-])c(NCCOc3ccccc3)c2)CC(C)N1 (stereo unspecified) was read as PrP UTR inh inactive, PrPC TRFRET inactive, VHR inh abs 52, SARS 3CLpro inh inactive, MazEF act inactive and Mtb hypoxia rep inactive.
Screening c1ccc(-c2nc3ccccc3c3nc4ccccc4n23)cc1 returned PrP UTR inh inactive, PrPC TRFRET inactive, VHR inh abs 51, SARS 3CLpro inh inactive, MazEF act inactive and Mtb hypoxia rep inactive.
COc1ccccc1C(=O)c1nc2ccccc2n1C was read as PrP UTR inh inactive, PrPC TRFRET inactive, VHR inh abs 58, SARS 3CLpro inh inactive, MazEF act inactive and Mtb hypoxia rep inactive.
For CCCOc1ccc(C2C(=C(O)c3c(C)[nH]c(C(=O)OC)c3C)C(=O)C(=O)N2CCN(C)C)cc1 (stereo unspecified) the results were Mtb hypoxia rep inactive.
N/C(Cc1ccc([N+](=O)[O-])cc1)=N\OC(=O)c1ccccc1F was read as PrP UTR inh inactive, PrPC TRFRET inactive, VHR inh abs 57, SARS 3CLpro inh inactive and MazEF act inactive.
Nc1ccc(S(=O)(=O)Nc2nc3ccccc3o2)cc1 was read as PrP UTR inh inactive, PrPC TRFRET inactive, VHR inh abs inactive, SARS 3CLpro inh inactive, MazEF act inactive and Mtb hypoxia rep 75.
For Cc1cc(C)cc(C(=O)Nc2c3c(nn2C(C)(C)C)CS(=O)(=O)C3)c1 the results were PrP UTR inh inactive, PrPC TRFRET inactive, VHR inh abs 51, SARS 3CLpro inh inactive, MazEF act inactive and Mtb hypoxia rep inactive.
`Cc1cccc(NC(=O)C(=O)NNC(=O)c2ccc(C(C)(C)C)cc2)c1` gave PrP UTR inh inactive, PrPC TRFRET inactive, VHR inh abs 52, SARS 3CLpro inh inactive and MazEF act inactive.
CN(C(=O)COC(=O)c1ccc([N+](=O)[O-])cc1N)c1ccccc1 was read as PrP UTR inh inactive, PrPC TRFRET inactive, VHR inh abs inactive, SARS 3CLpro inh inactive, MazEF act 70 and Mtb hypoxia rep inactive.
C=CCN1C(=O)/C(=C/c2ccc(Br)s2)C(=O)NC1=S was read as PrP UTR inh inactive, PrPC TRFRET inactive, VHR inh abs inactive, SARS 3CLpro inh inactive, MazEF act 72 and Mtb hypoxia rep inactive.
`COc1ccc(-c2cc(C(=O)NN=Cc3ccc(-c4ccccc4)cc3)[nH]n2)cc1` gave PrPC TRFRET inactive.
Screening COC(=O)CCC(=NNc1ccc(Cl)c(Cl)c1)C(=O)OC returned Mtb hypoxia rep inactive.
O=C(O)Cn1c(-c2ccccc2)nc2ccccc21 was read as PrP UTR inh inactive, PrPC TRFRET inactive, VHR inh abs 51, SARS 3CLpro inh inactive and MazEF act inactive.
`O=C(c1ccc(Br)o1)N1CCN(C23CC4CC(CC(C4)C2)C3)CC1` gave PrP UTR inh inactive, PrPC TRFRET inactive, VHR inh abs 56, SARS 3CLpro inh inactive, MazEF act inactive and Mtb hypoxia rep inactive.
`C=CCc1cccc2cc(C(=O)Nc3ccc(F)cc3)c(=O)oc12` gave PrP UTR inh inactive, PrPC TRFRET inactive, VHR inh abs inactive, SARS 3CLpro inh inactive, MazEF act inactive and Mtb hypoxia rep inactive.
O=c1[nH]c(N/N=C/c2ccc(O)cc2)nc2ccccc12 was read as PrP UTR inh inactive, PrPC TRFRET inactive, VHR inh abs inactive, SARS 3CLpro inh inactive and MazEF act 51.
